Data reported in PubChem BioAssay AID1159580 (chemical genetic matrix, 2015).
Screen size: about 5,500 compounds; about 2,000 (36%) were called active. About 18% were inconclusive and are not listed. No stated cut-off is given here; in the data, active means normalized growth mostly below about 0.91 (no sharp cut-off); inconclusive means no clear call, values can overlap the other calls; inactive means mostly above about 0.92. This is one part of the list.

Experiment: chemical genetic growth profiling, strain panel (AID 1159580);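 further: tested at 20 µM; growth read once vehicle control cultures reached saturation at 30 °C; 1 = growth at the plate median or of vehicle wells; lower values mean less growth of the strain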
Settings: S. cerevisiae deletion strains, growth OD

Measured: normalized growth

COc1ccc(-c2cc(=O)c3c(O)c(OC)c(OC)c(OC)c3o2)cc1OC
active: locus YDR137W, strain rgp1, active compounds read low 1.2 [resistant] | locus YMR058W, strain fet3, active compounds read low 0.815
inactive: locus YAL021C, strain ccr4, active compounds read low 0.997 | locus YAL026C, strain drs2, active compounds read low 0.974 | locus YAL030W, strain snc1, active compounds read low 0.995 | locus YBL061C, strain skt5, active compounds read low 0.991 | locus YBR009C, strain hhf1, active compounds read low 0.965 | locus YBR023C, strain chs3, active compounds read low 1 | locus YBR171W, strain sec66, active compounds read low 0.994 | locus YBR231C, strain swc5, active compounds read low 0.976 | locus YBR279W, strain paf1, active compounds read low 0.995 | locus YCL011C, strain gbp2, active compounds read low 0.989 | locus YCL016C, strain dcc1, active compounds read low 0.996 | locus YCL069W, strain vba3, active compounds read low 1.01 | locus YCR088W, strain abp1, active compounds read low 0.997 | locus YDL005C, strain med2, active compounds read low 0.998 | locus YDL040C, strain nat1, active compounds read low 1.02 | locus YDR001C, strain nth1, active compounds read low 1 | locus YDR069C, strain doa4, active compounds read low 0.972 | locus YDR159W, strain sac3, active compounds read low 0.967 | locus YDR195W, strain ref2 1.03 | locus YDR297W, strain sur2, active compounds read low 0.988 | locus YDR334W, strain swr1, active compounds read low 1 | locus YDR335W, strain msn5, active compounds read low 1 | locus YDR392W, strain spt3, active compounds read low 0.867 | locus YEL003W, strain gim4, active compounds read low 0.994 | locus YEL037C, strain rad23, active compounds read low 0.997 | locus YEL061C, strain CIN8 (second series), active compounds read low 1.02 | locus YER015W, strain faa2, active compounds read low 0.989 | locus YER016W, strain bim1, active compounds read low 1.04 | locus YER111C, strain swi4, active compounds read low 0.987 | locus YER155C, strain BEM2 (second series), active compounds read low 0.939 | locus YFR010W, strain ubp6, active compounds read low 0.997 | locus YGL167C, strain pmr1, active compounds read low 0.992 | locus YGL173C, strain kem1, active compounds read low 0.991 | locus YGL227W, strain vid30, active compounds read low 0.99 | locus YGL240W, strain doc1, active compounds read low 0.983 | locus YGL253W, strain hxk2, active compounds read low 0.951 | locus YHR013C, strain ard1, active compounds read low 1.01 | locus YHR027C, strain rpn1, active compounds read low 1 | locus YHR030C, strain SLT2, active compounds read low 0.961 | locus YHR079C, strain IRE1, active compounds read low 0.949 | locus YHR142W, strain chs7, active compounds read low 0.953 | locus YJL092W, strain hpr5, active compounds read low 1 | locus YJL095W, strain BCK1 (second series), active compounds read low 0.992 | locus YJL095W, strain BCK1, active compounds read low 1.01 | locus YJL115W, strain asf1, active compounds read low 0.996 | locus YJL129C, strain trk1, active compounds read low 0.949 | locus YJL154C, strain vps35, active compounds read low 0.998 | locus YJL164C, strain tpk1, active compounds read low 0.995 | locus YJL166W, strain qcr8, active compounds read low 0.974 | locus YJL187C, strain SWE1, active compounds read low 0.989 | locus YJR066W, strain TOR1, active compounds read low 0.914 | locus YKL160W, strain elf1, active compounds read low 0.994 | locus YKR026C, strain gcn3, active compounds read low 0.995 | locus YKR091W, strain srl3, active compounds read low 1.03 | locus YLL001W, strain dnm1, active compounds read low 0.984 | locus YLL026W, active compounds read low 0.998 | locus YLL041C, strain sdh2, active compounds read low 1 | locus YLR027C, strain aat2, active compounds read low 0.997 | locus YLR113W, strain HOG1, active compounds read low 1 | locus YLR221C, strain rsa3, active compounds read low 0.943 | locus YLR258W, strain gsy2, active compounds read low 1 | locus YLR262C, strain YPT6 (second series), active compounds read low 0.985 | locus YLR320W, strain mms22, active compounds read low 0.975 | locus YLR342W, strain FKS1, active compounds read low 1 | locus YLR357W, strain rsc2, active compounds read low 0.972 | locus YLR370C, strain arc18, active compounds read low 0.986 | locus YLR384C, strain iki3, active compounds read low 0.974 | locus YML120C, strain ndi1, active compounds read low 0.989 | locus YMR125W, strain sto1, active compounds read low 1.01 | locus YMR129W, active compounds read low 1.01 | locus YMR205C, strain PFK2, active compounds read low 1 | locus YMR231W, strain pep5, active compounds read low 1 | locus YNL071W, strain lat1, active compounds read low 0.994 | locus YNL183C, strain NPR1, active compounds read low 0.944 | locus YNL209W, strain ssb2, active compounds read low 0.998 | locus YNL248C, strain rpa49, active compounds read low 0.971 | locus YNL322C, strain KRE1 (second series), active compounds read low 1 | locus YNR049C, strain mso1, active compounds read low 1.01 | locus YOR001W, strain rrp6, active compounds read low 0.94 | locus YOR070C, strain gyp1, active compounds read low 0.978 | locus YOR080W, strain dia2, active compounds read low 0.999 | locus YOR083W, strain WHI5, active compounds read low 0.991 | locus YOR106W, strain vam3, active compounds read low 0.954 | locus YOR231W, strain MKK1, active compounds read low 0.95 | locus YOR265W, strain rbl2, active compounds read low 0.993 | locus YOR270C, strain vph1, active compounds read low 0.962 | locus YOR290C, strain snf2, active compounds read low 0.994 | locus YPL051W, strain arl3, active compounds read low 0.947 | locus YPL078C, strain atp4, active compounds read low 0.979 | locus YPL106C, strain sse1, active compounds read low 0.953 | locus YPL240C, strain hsp82, active compounds read low 1.03 | locus YPL256C, strain CLN2, active compounds read low 0.971
